Experimental data published in the supplement of paper PMC3334620.
Whole data set: some 33,000 sequences, median “E-score (-0.5 to 0.5)” near -0.0059, cut for the highest 2% near 0.26. Shown is part of a subset that was picked to be rich in the highest values.

Target: T1, Cin5 (UniProt P40917)
T1 sequence: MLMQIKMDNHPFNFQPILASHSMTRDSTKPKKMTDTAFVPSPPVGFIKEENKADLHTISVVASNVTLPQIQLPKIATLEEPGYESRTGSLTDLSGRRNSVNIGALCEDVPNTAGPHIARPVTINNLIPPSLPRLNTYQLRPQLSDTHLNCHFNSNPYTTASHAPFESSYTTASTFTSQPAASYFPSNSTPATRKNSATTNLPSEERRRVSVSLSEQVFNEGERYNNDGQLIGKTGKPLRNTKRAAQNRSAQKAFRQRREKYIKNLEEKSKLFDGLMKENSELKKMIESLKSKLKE
Experiment: PBM E-score (8-mer binding enrichment) (E-score (-0.5 to 0.5)); higher = stronger / more preferred TF binding
Settings: protein concentration: 100 nM; construct: GST-full length
Procedure, shortened: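 GST-tagged yeast TFs (full-length or DNA-binding domain) were made by PURExpress in vitro transcription/translation and applied at about 100-200 nM to universal all-10-mer Agilent arrays. The arrays were made double-stranded by primer extension, on fresh or once-stripped slides. Bound protein was detected with fluorescent anti-GST, and scans were normalised with masliner. Each ungapped eight-base word, pooled with its reverse complement, received an E-score (modified Wilcoxon-Mann-Whitney statistic) from the Universal PBM Analysis Suite.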

Sequence | PBM E-score
GAATGTAA | 0.241
AGGTAAGC | 0.321
ATCAGTTG | 0.209
GTACTCGA | 0.0237
GGCTTACC | 0.169
AATATAAT | 0.177
ACTAATCA | 0.264
GTTTAATA | 0.143
AATAATGG | 0.226
ATGCATCG | 0.098
GTACTAAA | 0.0965
CCATTACA | 0.223
ACAGAACA | 0.136
TAATAAAA | 0.235
GATTTCGA | 0.11
CGGGCCTA | -0.236
AATTAATT | 0.0929
GGCAACCA | -0.0499
GCATTCGC | -0.157
CCGCGCGA | 0.186
AGAGGACC | -0.22
AAATGTAG | 0.101
ATATATTC | 0.248
ATCATTTC | 0.264
CCTTAACG | -0.0146

Sequence | PBM E-score
CTTCAGTA | 0.0297
GTCTAACA | -0.192
CTTATTTA | 0.164
ACGTAAGA | 0.347
AAGAGCCG | -0.187
AGCTGTAG | 0.139
AGACAGAG | -0.0616
GAATTATA | 0.101
ACTGATAC | -0.00272
ACGAACGG | 0.0374
CGATTACG | 0.389
AGGTAATA | 0.296
CATATTAC | 0.287
CCCCTCTC | -0.318
ACCAAGAT | 0.146
AGTTGAAA | -0.0098
ATAAATAC | 0.279
GATTCTTA | 0.213
GCTATATA | 0.153
AGTATATA | 0.346
GGGTCCAA | -0.0685
CTAAGGCA | -0.173
AACAATTC | 0.111
AAACCGCC | 0.0261
AGAACTTC | -0.217

Sequence | PBM E-score
GTTAGATA | 0.113
ACTCCTAA | 0.00319
CAGTATGC | 0.0107
CCAAAGAC | -0.185
ATATTACC | 0.317
GACCTTCC | -0.147
ATCTCTCA | 0.216
ATACTCCA | 0.122
ATTTTACG | 0.271
CAGCTAAG | -0.252
TCCGCTAA | -0.0291
ATACAATA | 0.278
TCCAGGAA | -0.0393
ATGTAAGA | 0.274
CTGATTAA | 0.108
GCACGTAA | -0.00694
CGAGAGCC | -0.163
CTCCCCAA | -0.00166
AGCGCCCA | -0.243
CAGGTACC | -0.324
ATCACGTA | 0.269
CGCTTTTC | -0.0646
TCACCGGA | 0.0333
AGGGGTGC | -0.088
ACGCAATA | 0.209

Sequence | PBM E-score
CAAAAGTC | -0.0102
GTACGCAA | -0.0571
CCGTGTAC | 0.102
CACACACG | -0.0573
CATATAAA | 0.138
TAAATGAA | 0.129
CGTATTAC | 0.214
AACTGGAA | 0.0471
GGCCATAA | 0.0497
CGATTTAG | 0.182
ATTAGTTG | 0.241
GAGGTGCA | -0.0183
AGTAAGGG | 0.0482
CTCAGCGC | 0.0746
CGGGGGTC | -0.417
TATAATCA | 0.342
ATGAATGG | 0.301
CGTGGTCA | -0.0679
CCATAAGC | 0.215
CTGACGTA | 0.278
GAGTAATA | 0.26
ATTATGCA | 0.118
TGAGGCCA | 0.0508
GTTCGACA | 0.0859
TAAAATAA | 0.141

Sequence | PBM E-score
CAGTGCCG | -0.0996
ATCAGCAA | 0.0322
ATGCTTCA | 0.0559
GTATTAGA | 0.234
AATAGTAG | 0.144
ATAGATAG | 0.0352
GATATGAA | 0.0853
AAACATAC | 0.0238
AAGTCAGC | 0.293
CATCTCAG | 0.268
ACAACCAC | 0.0998
CGATGCGC | 0.0485
CACATGTG | -0.00999
CTGTAATC | 0.128
ATTATCTA | 0.315
CTAGCTTA | 0.256
GTCAGCAA | 0.267
GCGATTAC | 0.264
CCGCACAG | -0.0131
ATAGCTTA | 0.154
ATGGAATC | 0.242
GCGCGCGC | 0.306
AGGAACGA | -0.244
TTAAATAA | 0.313
ACTGATTA | 0.249

Sequence | PBM E-score
GCTTACGA | 0.414
AAAAAATA | 0.213
CAATATAA | 0.295
AAATTACA | 0.248
AAATTATG | 0.24
GCACATAA | 0.0702
CAATTATC | 0.277
CTCTGGAC | 0.0765
TTAGATAA | 0.32
ACTTCCCG | -0.0152
ATGATAGG | -0.0261
GAATTCCA | 0.173
AATATTCA | 0.24
CATATATG | 0.114
CCGTTGGC | -0.124
AGAAGGAC | -0.211
AAATGATC | 0.00639
GTTACAAA | 0.184
GACATAAC | 0.276
ATAACATA | 0.26
GTCCGTTA | 0.12
ACACGTTG | -0.238
ACTATGTA | 0.202
ACCAATGC | 0.0593
TACATTAA | 0.262

Sequence | PBM E-score
AGACAGAC | 0.192
CTTATCAA | 0.278
ACGGCAAG | -0.0312
AAGATGGA | 0.109
CCTAGGGC | -0.254
GTTACGAA | 0.16
AGAAGGTG | 0.0112
ATACATAT | 0.318
CTAATTTA | 0.158
TCTAGAGA | -0.228
AAGTTGTC | 0.127
ATCGGAAT | 0.151
CTGCTGAC | 0.26
CAGCGGAA | 0.0943
AAGGATCG | 0.00025
ATTATTAA | 0.316
CGATGTAA | 0.102
ATAAAAAT | 0.0935
ATAGTTTA | 0.0429
ATTTACGC | 0.0814
GATTATTA | 0.316
GGAATTGA | 0.199
